Screens from PubChem.
Rows were chosen to be rich in hits. Some 6.1% of all compounds tested hit in one or more screens of this group.
RORg inh – inhibitors of mouse ROR gamma transcriptional activity; P51450; Drosophila S2 Gal4-RORgamma UAS-luciferase reporter, 20 h; Potency, µM (doses to about 53.6 µM), without a hit: at the top dose activity change, negative = inhibition, most hits filed as inhibitors; hit rate 5.4% among 310,000; further: on the % scale 0 is the no-effect control and ±100 the full control effect; nearly all actives have a fitted effect of over 60% in size
Target sequence (P51450 whole entry, looked up, the tested form may be a part): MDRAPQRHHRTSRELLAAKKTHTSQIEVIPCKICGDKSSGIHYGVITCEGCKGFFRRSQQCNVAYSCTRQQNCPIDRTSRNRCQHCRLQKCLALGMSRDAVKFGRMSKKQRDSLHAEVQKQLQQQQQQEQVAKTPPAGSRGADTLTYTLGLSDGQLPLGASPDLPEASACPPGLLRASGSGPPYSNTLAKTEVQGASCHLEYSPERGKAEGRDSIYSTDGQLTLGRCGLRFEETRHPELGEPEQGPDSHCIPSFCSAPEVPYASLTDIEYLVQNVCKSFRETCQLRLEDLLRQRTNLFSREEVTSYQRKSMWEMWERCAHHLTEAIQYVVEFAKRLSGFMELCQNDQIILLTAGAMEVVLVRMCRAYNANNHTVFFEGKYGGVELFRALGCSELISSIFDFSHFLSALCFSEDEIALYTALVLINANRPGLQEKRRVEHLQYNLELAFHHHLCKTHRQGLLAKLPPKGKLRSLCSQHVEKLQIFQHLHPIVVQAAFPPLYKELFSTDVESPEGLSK
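Stable Schneider cell line, Gal4 DNA-binding domain fused to ROR gamma, UAS-luciferase. Cmpd 1 hr RT → CuSO4 700 uM final → 20 hr RT → luciferase reagent 10 min → luminescence.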
Gal4-VP16 FLuc – inhibits Gal4-VP16 luciferase reporter, ROR gamma counter-screen | hit rate 3.5% among 310,000 | Potency, µM (series often up to 53.6 µM), for inactives: at the highest dose activity, negative = inhibition, hits mostly inhibitors | Drosophila S2 Gal4-VP16 UAS-luciferase, luminescence, 20 h;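 further: Gal4-VP16 expression switched on by copper sulfate through the metallothionein promoter; on the % scale 0 is the no-effect control and ±100 the full control effect; nearly all actives have a fitted effect of over 50% in size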
S2 tox – viability counter-screen for ATXN expression inhibitors. AID 651635. S2 cells (HEK-293 line with an ATXN2-luciferase reporter) viability, CellTiter-Fluor protease fluorescence, 24 h. hit rate 0.49% among 400,000. Potency, µM (top dose mostly 56.7 µM), most hits filed as cytotoxic; further: nearly all actives have a fitted effect of over 40% in size
HepG2 viability – counter-screen for TGF-b inhibitors: cytotoxicity in HepG2 cells; HepG2 CAGA-GFP viability, ATP luminescence, 18 h; AID 588856; hit rate 0.76% among 410,000; Potency, µM (top dose mostly 46.1 µM), inactives show at the top dose activity change, negative = cytotoxicity, hits mostly cytotoxic
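HepG2 CAGA-GFP cells (1000/well, DMEM with 1% FBS) received compound, then TGF-beta at 500 pg/mL final, and were incubated 18 hours at 37 degrees C. Viability was read by CellTiter-Glo luminescence. Media-only wells were set as complete cell-killing and DMSO as no toxicity.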
TGFb SMAD3 inh – TGF-b pathway inhibition. HepG2 CAGA-GFP TGF-b/SMAD3 reporter, GFP fluorescence, 18 h; TGF-beta stimulated, 500 pg/mL final. Potency, µM (series often up to 46.1 µM), inactives show at the highest dose activity, negative = inhibition, actives largely listed as inhibitors. hit rate 1.2% among 410,000. AID 588855; further: on the % scale 0 is the no-effect control and ±100 the full control effect; nearly all actives have a fitted effect of over 65% in size
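Per well, imaged GFP fluorescence of HEPG2 CAGA-GFP cells gives the signal; cells get compound, then TGF-beta (500 pg/mL final), 18 h at 37 degrees C; %Activity versus -TGF-beta and +DMSO controls.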
ATXN2 expr inh – ATXN2 expression inhibition. HEK-293 ATXN2-luciferase reporter, luminescence, 24 h. Potency, µM (doses to about 57 µM), for the others: top-dose activity change, negative = inhibition, actives largely listed as inhibitors. hit rate 0.72% among 360,000; further: on the % scale 0 is the no-effect control and ±100 the full control effect; nearly all actives have a fitted effect of over 55% in size
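qHTS (up to 57 uM final) was run with 24 h compound exposure of reporter cells at 37 °C. Each well was multiplexed: SteadyGlo luminescence measured ATXN2-luciferase expression after a fluorogenic Gly-Phe-AFC viability readout (25 uM final).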
* = called active by the depositor; i = inactive; ? = inconclusive; . = not tested or not shown; ! = not active in a repeat; [ ] = remark or other dose. The call rests on the fitted dose curve; in most records, active means well fitted curve in the direction sought with a large enough effect; inconclusive means small, poorly fitted or top-dose-only effect, or another doubt; inactive means no such curve, though single readings can be large; an effect the other way counts as inactive or inconclusive. Potency means the concentration at half of the fitted maximal effect.

SMILES | RORg inh | Gal4-VP16 FLuc | S2 tox | HepG2 viability | TGFb SMAD3 inh | ATXN2 expr inh
Cc1cc(/C=C2\SC(=S)N(C)C2=O)c(C)n1-c1ccc(O)cc1 | ? | 0.631µM* | ? | -92.3% | ? | ?
O=C1[C@H]2[C@H]3[C@H](O)[C@H](O)C/C(=N/OCc4ccccc4)[C@@H]3CC[C@@H]2C(=O)N1Cc1ccccc1 | -5.1%[10 µM] | 0.5%[10 µM] | . | . | . | .
CC(=O)N(C)c1ccc(N=C2C(=O)Nc3ccccc32)cc1 | -3.3% | -3.8% | i | -1.0% | 0.0% | 3.9%
CCCCNC(=S)NC(=O)c1ccc([N+](=O)[O-])cc1 | 4.47µM* | ? | i | -6.0% | 6.2% | 21.7%
Cc1cccc(NC(=S)NNC(=O)CCn2nc(C)c([N+](=O)[O-])c2C)c1 | 1.78µM* | 0.5% | i | -16.0% | 4.7% | -2.2%
O=C(O)c1ccc(-c2sc(Nc3ccccc3)n[n+]2-c2ccccc2)cc1 | -3.3% | -3.0% | i | -21.7% | 33.5% | 15.1%
O=S(=O)(Nc1ccc(F)c(C(F)(F)F)c1)c1ccc(N2CCCCS2(=O)=O)cc1 | . | . | i | -24.7% | 10µM* | -27.0%
CC1CC(C)(C)NC(=S)N1CCCC(=O)N1CCN(c2ccccc2F)CC1 (stereo not given) | 14.1µM* | ? | i | -2.2% | -16.9% | -13.9%
CCOC(=O)N1CCN(S(=O)(=O)/C=C/c2ccccc2)CC1 | -2.3% | -3.0% | . | -13.6% | -17.4% | .
COc1ccc(CNC(=S)NCc2ccc(OC)cc2)cc1 | 12.6µM* | -8.2%[10 µM] | i | -2.0% | -11.8% | 2.8%
Cc1ccn2c(NCc3ccccc3)c(-c3cccs3)nc2c1 | 14.1µM* | ? | . | -37.5% | -9.7% | -2.3%
COCCN=C1N[C@@H](c2cccc(C(F)(F)F)c2)C(C(=O)OC)=C(C)N1Cc1ccccc1 | -6.1% | 3.6% | ? | -25.2% | -19.4% | ?
N/C(=N\N=C\c1ccc(O)c(O)c1)c1nonc1N | 10µM* | ? | i | -9.4% | 4.5% | .
O=C(Nc1nnc(C2=COCCO2)o1)c1cccc(C(F)(F)F)c1 | 0.562µM* | 0.316µM* | ? | 1.1% | -6.4% | -22.0%
Cc1cc(C)c2c(c1)OC(=O)CC2c1ccc2c(c1)OCO2 (stereo not given) | . | . | i | 10.6% | -13.8% | 9.6%
Oc1cc(NCc2ccc(F)cc2)cc2cccnc12 | . | . | ? | 11.2µM* | ? | ?
COc1ccccc1C(NC(=O)C1CCN(CCOc2ccc3ccccc3c2)CC1)c1ccccn1 (stereo not given) | . | . | ? | -82.4% | 14.1µM* | ?
CCc1nnc(N/N=C/c2ccc(N3CCC(C)CC3)c([N+](=O)[O-])c2)n1N | 10µM* | ? | i | 11.2µM* | 10µM* | -21.9%
Cc1cccc(/N=C/c2sc3ccccc3c2O)n1 | -33.3% | -17.5% | i | -38.5% | -8.6% | .
COc1ccc(CC(=O)N2CCc3cc(OC)c(OC)cc3C2COc2cc(C)cc(C)c2)cc1OC (stereo not given) | . | . | i | -17.9% | 14.1µM* | 0.0%
CC(=O)N1CCC[C@H]1C(=O)NCC1Cc2cc(-c3cnccn3)cc(Cl)c2O1 (stereo not given in full) | . | . | i | . | . | .
COc1ccc(Cc2[nH]n3c(=O)cc(C)nc3c2-c2ccccc2)cc1 | 11.2µM* | ? | ? | -19.0% | -2.2% | ?
c1ccc(CNc2c3c(nc4ncnn24)CCCC3)nc1 | 7.08µM* | -1.1%[0.365 µM] | i | 31.2% | -13.8% | 1.9%
CC(C)(C)C(=O)Nc1ccc(NC(=O)c2ccco2)nc1 | 0.199µM* | 0.562µM* | i | -10.2% | 14.4% | 0.891µM*
CC(C)C(C(=O)Nc1nccs1)c1ccc(Cl)cc1 (stereo not given) | 14.1µM* | ? | i | -11.9% | ? | -29.9%
SMILES | RORg inh | Gal4-VP16 FLuc | S2 tox | HepG2 viability | TGFb SMAD3 inh | ATXN2 expr inh
COc1ccc(C)cc1NC(=O)CSc1ncc2c(n1)-c1ccc(Cl)cc1N(Cc1ccccc1)S2(=O)=O | . | . | i | -5.4% | -24.0% | -10.9%
COc1ccc2c(c1)CC[C@H]1[C@@H]2CC[C@]2(C)[C@@H](NCCCCCCN3C(=O)C=CC3=O)CC[C@H]12 | . | . | . | . | . | 39.7%
ONCc1ccccc1 | -3.4% | -0.5% | . | . | . | .
Cc1cccc(NC(c2cccc(Cl)c2)c2ccc3cccnc3c2O)n1 (stereo not given) | . | . | . | -6.5% | ? | .
Cc1ccc(NC(=O)c2ccccc2)cc1 | 13.5% | ? | i | -14.4% | -3.4% | -14.4%
CCn1cc(CNc2nc3nonc3nc2N2CCCCC2)cn1 | 7.08µM* | ? | i | -4.2% | -3.1% | -1.3%
Cc1ccccc1NC(=O)c1ccc(N(Cc2ccccc2)S(C)(=O)=O)cc1 | . | . | . | -65.9% | ? | ?
COCCCNC1=C(Cl)C(=O)c2ccccc2C1=O | -28.2% | -17.5% | i | -70.8% | ? | ?
COc1ccc2nc(N=Nc3ccc(N(C)C)cc3)sc2c1 | 14.1µM* | 1.41µM* | ? | -11.5% | 0.5% | -16.5%
COc1ccc(S(=O)(=O)Nc2ccc(Cc3ccncc3)cc2)cc1OC | ? | 7.94µM* | i | -7.5% | -12.6% | -18.6%
CCOC(=O)OCC1OC(c2cc(C)cc(C)c2)C=CC1OC(=O)OCC (stereo not given) | 1.1%[10 µM] | -4.7%[10 µM] | . | . | . | .
COc1cccc(Nc2nc(NCCO)c3ccccc3n2)c1 | ? | ? | i | -36.4% | 12.6µM* | -12.5%
CCOc1ccc(NC(=S)NC23CC4CC(CC(C4)C2)C3)cc1 | 3.16µM* | 2.82µM* | ? | 1.5% | 7.9% | -19.1%
O=C(Cn1cncn1)NCC1Cc2cc(-c3ccsc3)cc(Cl)c2O1 (stereo not given) | . | . | i | . | . | .
CCC(C)(C)C1CCC(=NNC(=S)Nc2ccccc2)CC1 (stereo not given) | 11.2µM* | ? | i | -35.1% | -28.7% | -12.6%
Cc1nnc(N/N=C/c2ccc([N+](=O)[O-])cc2)n1N | ? | -14.3% | i | -8.2% | 9.6% | -21.6%
O=C(NC1CCN(Cc2ccccc2)CC1)c1cccc(S(=O)(=O)Nc2ccc(SC(F)F)cc2)c1 | . | . | i | -83.9% | 11.2µM* | ?
COc1c(C)cccc1C(=O)Nc1ccc(OCC(=O)N2CCOCC2)cc1C | 1.78µM* | ? | ? | 5.3% | -10.4% | 1.4%
O=C(Nc1nnc(-c2ccco2)o1)c1ccc(S(=O)(=O)N2CCCCC2)cc1 | . | . | i | -31.5% | -2.8% | .
Cc1c(CCC(=O)N[C@@H](CC(C)C)C(=O)O)c(=O)oc2cc3oc4c(c3cc12)CCCC4 | 0.631µM* | ? | i | -1.7% | -5.6% | .
